Results taken from the supplement of paper PMC3545927.
The other results are listed elsewhere or left out. The true hit rate is not given.

B1: HC1354 (peptide)
chain: CASMPPLEGEAGNASASA
B2: NG6 (peptide)
chain: CAGAAKAAAGAGNASASA
B3: HC117 (peptide)
chain: CAVVCCYMSYAGNASASA
B4: HC881 (peptide)
chain: CAMTGYTGDFAGNASASA
B5: FS-1401 (peptide)
chain: CARPARFLRHAGNASASA
B6: FS-2984 (peptide)
chain: CARLARNVKEAGNASASA
B7: HC489 (peptide)
chain: CARDRSELSPAGNASASA
B8: FS-2574 (peptide)
chain: CARLRRGGDPAGNASASA
B9: FS-3144 (peptide)
chain: CAVTKRDVLDAGNASASA
B10: FS-2983 (peptide)
chain: CARLARGEDEAGNASASA
B11: FS-2051 (peptide)
chain: CARPARFLDSAGNASASA
B12: FS-2115 (peptide)
chain: CAVTKRSLSPAGNASASA
B13: FS-1745 (peptide)
chain: CARLRRSLKPAGNASASA
B14: FS-1744 (peptide)
chain: CARLRRGQCPAGNASASA
B15: HC842 (peptide)
chain: CAEEVALSTTAGNASASA
B16: HC1976 (peptide)
chain: CAEGTTPCSGAGNASASA
B17: HC2512 (peptide)
chain: CASTECSAHLAGNASASA
B18: HC129 (peptide)
chain: CAEVVHSTWVAGNASASA
B19: HC383 (peptide)
chain: CAHKFNSSGCAGNASASA
B20: FS-3161 (peptide)
chain: CARLRRSGRCAGNASASA
B21: FS-2352 (peptide)
chain: CARLRRSLSPAGNASASA
B22: FS-2280 (peptide)
chain: CARLRRSLPPAGNASASA
B23: FS-1607 (peptide)
chain: CARLRRSKRCAGNASASA
B24: FS-1746 (peptide)
chain: CARLRRVKTAAGNASASA
B25: FS-2717 (peptide)
chain: CARLRRSNYFAGNASASA
B26: FS-916 (peptide)
chain: CARLRRQKKGAGNASASA
B27: HC1043 (peptide)
chain: CAMWNFISGIAGNASASA

Target: furin, P09958
Assay: furin cleavage Z-score vs untreated control; higher = more cleavage, active = 3.5 or more, inactive = 1 or less, 8 variable residues between constant flanks
How it was run: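 Purified furin cleaved 8-mer peptides that were fused to a cDNA oligonucleotide and held on magnetic beads by their N-terminus. Each 0.01 ml reaction used a 1:10 enzyme:substrate ratio in 50 mM HEPES pH 7.5 with CaCl2 and NaCl and ran 7.5, 15 or 30 min. Released DNA was adapter-tagged by PCR and sequenced, and read counts gave abundance. The cleavage Z-score came from log counts against furin-free reactions, lowess-adjusted and scaled by median absolute deviation.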

furin, P09958, sequence (P09958 whole entry): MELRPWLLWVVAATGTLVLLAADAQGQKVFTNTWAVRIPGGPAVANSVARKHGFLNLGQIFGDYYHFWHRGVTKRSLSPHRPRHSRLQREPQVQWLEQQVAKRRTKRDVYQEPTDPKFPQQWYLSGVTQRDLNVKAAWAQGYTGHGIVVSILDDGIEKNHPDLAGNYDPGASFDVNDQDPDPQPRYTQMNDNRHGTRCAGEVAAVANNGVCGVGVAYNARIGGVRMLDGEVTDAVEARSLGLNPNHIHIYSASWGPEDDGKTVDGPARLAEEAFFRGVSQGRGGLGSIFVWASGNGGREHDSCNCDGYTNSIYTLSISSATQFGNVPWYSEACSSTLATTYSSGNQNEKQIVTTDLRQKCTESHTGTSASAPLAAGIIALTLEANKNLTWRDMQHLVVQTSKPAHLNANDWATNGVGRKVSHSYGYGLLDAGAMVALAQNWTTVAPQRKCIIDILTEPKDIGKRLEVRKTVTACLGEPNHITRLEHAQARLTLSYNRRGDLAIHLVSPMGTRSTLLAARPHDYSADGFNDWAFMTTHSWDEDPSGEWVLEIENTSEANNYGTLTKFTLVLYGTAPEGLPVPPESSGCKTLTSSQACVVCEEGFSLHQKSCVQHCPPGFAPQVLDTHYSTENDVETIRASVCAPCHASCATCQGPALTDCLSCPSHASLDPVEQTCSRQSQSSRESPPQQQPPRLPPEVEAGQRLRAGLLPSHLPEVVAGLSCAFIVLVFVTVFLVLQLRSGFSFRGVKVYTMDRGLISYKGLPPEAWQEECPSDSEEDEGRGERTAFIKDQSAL

Row | Sequence | furin cleavage Z-score (7.5 min) | furin cleavage Z-score (15 min) | furin cleavage Z-score (30 min)
1 | B1 | 0.264 (inactive) | -0.391 (inactive) | -0.745 (inactive)
2 | B2 | -1.87 (inactive) | -1.89 (inactive) | -1.77 (inactive)
3 | B3 | -0.228 (inactive) | 0.612 (inactive) | -0.215 (inactive)
4 | B4 | 0.318 (inactive) | 1.08 | -0.18 (inactive)
5 | B5 | 7.22 (active) | 9.82 (active) | 7.94 (active)
6 | B6 | 4.24 (active) | 6.29 (active) | 5.68 (active)
7 | B7 | -0.384 (inactive) | 0.819 (inactive) | -0.778 (inactive)
8 | B8 | -0.102 (inactive) | 1.44 | 0.372 (inactive)
9 | B9 | -0.767 (inactive) | -0.792 (inactive) | 0.507 (inactive)
10 | B10 | -0.38 (inactive) | -0.666 (inactive) | -0.468 (inactive)
11 | B11 | 0.467 (inactive) | 1.13 | 1.17
12 | B12 | 1.18 | 3.3 | 4.48 (active)
13 | B13 | 6.9 (active) | 7.63 (active) | 9.8 (active)
14 | B14 | -0.204 (inactive) | 1.25 | -0.396 (inactive)
15 | B15 | 0.962 (inactive) | -0.0897 (inactive) | 1.67
16 | B16 | -0.304 (inactive) | 0.383 (inactive) | -0.263 (inactive)
17 | B17 | -0.161 (inactive) | -0.192 (inactive) | 2.81
18 | B18 | -0.835 (inactive) | 0.0271 (inactive) | -0.684 (inactive)
19 | B19 | 0.00727 (inactive) | -1.4 (inactive) | -0.526 (inactive)
20 | B20 | 3.21 | -0.166 (inactive) | 3.48
21 | B21 | 10.8 (active) | 9.04 (active) | 8.19 (active)
22 | B22 | 7.15 (active) | 6.52 (active) | 7.39 (active)
23 | B23 | 2.93 | 1.58 | 3.77 (active)
24 | B24 | -0.934 (inactive) | -0.994 (inactive) | -0.54 (inactive)
25 | B25 | 0.785 (inactive) | 3.14 | 4.28 (active)
26 | B26 | -0.934 (inactive) | -1.47 (inactive) | -0.511 (inactive)
27 | B27 | -0.76 (inactive) | -0.163 (inactive) | 1.37
